Source: PubChem BioAssay (NCATS)
Several values for one entry are separate records, joined by “and”; a condition that tells them apart may be missing. Equal values may be shown once. Records with an inconclusive call do not appear. Where a structure was tested more than once in an assay, its records may differ in their call. Activity calls are given as the source filed them. Calls follow the shape of the dose curve; as a rule, active = well fitted curve in the direction sought with a large enough effect; inconclusive = small, poorly fitted or top-dose-only effect, or another doubt; inactive = no such curve, though single readings can be large; an effect the other way counts as inactive or inconclusive.

Columns and labels:
[1] = molecular target: Glutathione peroxidase 1 (Homo sapiens) (UniProt P07203); assay: Primary qHTS Assay for Inhibitors of Recombinant Selenoprotein Glutathione Peroxidase 1 (GPX1) (AID 1845191); also: nearly all actives have a fitted effect of over 65% in size; as to activity, negative = inhibition: % is scaled to controls: 0 for no effect and ±100 for the full control effect
Chain of Glutathione peroxidase 1 (Homo sapiens) (P07203 whole entry, looked up): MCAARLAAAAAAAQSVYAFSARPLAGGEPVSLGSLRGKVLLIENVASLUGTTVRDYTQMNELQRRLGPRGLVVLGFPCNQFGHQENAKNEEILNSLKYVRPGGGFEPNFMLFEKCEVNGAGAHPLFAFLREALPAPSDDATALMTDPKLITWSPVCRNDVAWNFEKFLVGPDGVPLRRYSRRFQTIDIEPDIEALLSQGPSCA
Summary of the method: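 10 nM GPX1 + cpd, 30 min RT; start w/ 1 mM GSH, 0.5 mM cumene hydroperoxide, 0.5 mM NADPH, 100 nM GR, 0.01% BSA; buffer 50 mM Tris-HCl pH 7.5, 2 mM EDTA, 150 mM NaCl; Fl 340/450, 0 & 15 min.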

[2] = molecular target: Phospholipid hydroperoxide glutathione peroxidase GPX4 (Homo sapiens) (UniProt P36969); assay: Primary qHTS Assay for Inhibitors of Recombinant Selenoprotein Glutathione Peroxidase 4 (GPX4) (AID 1845192); also: nearly all actives have a fitted effect of over 65% in size; also: potency is read from the fitted curve at half-maximal effect; as to activity change, negative = inhibition: series mostly up to about 50 µM; % is scaled to controls: 0 for no effect and ±100 for the full control effect
Chain of Phospholipid hydroperoxide glutathione peroxidase GPX4 (Homo sapiens) (P36969 whole entry, looked up): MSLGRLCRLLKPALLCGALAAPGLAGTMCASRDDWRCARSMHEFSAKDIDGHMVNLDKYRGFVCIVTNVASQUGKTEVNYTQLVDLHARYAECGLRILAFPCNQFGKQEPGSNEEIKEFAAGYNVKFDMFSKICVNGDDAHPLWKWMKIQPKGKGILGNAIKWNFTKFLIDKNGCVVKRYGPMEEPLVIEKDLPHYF
Summary of the method: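 NADPH consumption, followed by fluorescence at 340/450 nm between 0 and 15 min, reports GPX4 activity via coupled glutathione reductase (100 nM). Enzyme 200 nM was pre-exposed to compound 30 min; 0.5 mM cumene hydroperoxide and 1 mM GSH served as substrates.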

[3] = molecular target: Luciferin 4-monooxygenase (Photinus pyralis) (UniProt P08659); assay: Primary firefly luciferase (FLuc) qHTS assay for identification of artifact compounds. (AID 1845220); also: nearly all actives have a fitted effect of over 60% in size;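 as to activity change, negative = inhibition: series mostly up to about 54 µM; plate controls were DMSO vehicle for no effect and no enzyme for full effect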
Summary of the method: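 Cell-free, 1536-well qHTS. Buffer pH 7.6 with 0.01% Tween-20 and 0.05% BSA; 10 uM D-luciferin, 10 uM ATP; 10 nM P. pyralis luciferase; luminescence after 5 min.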

[4] = Primary fluorescence-based thiol-reactive (MSTI) qHTS assay for identification of artifact compounds. (AID 1845221); also: nearly all actives have a fitted effect of over 65% in size; also: potency is read from the fitted curve at half-maximal effect;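 as to activity change, negative = thiol reactive: series mostly up to about 54 µM; thiol-reactive compounds lower the probe fluorescence signal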
Summary of the method: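 Probe: MSTI 4 uM, PBS pH 7.4, 2% DMSO. Incubation 1 h, RT, light-protected. Readout fluorescence 525/598 nm.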

[5] = tested on: Nanoluciferase (engineered Oplophorus gracilirostris luciferase); assay: Primary Nanoluciferase (NLuc) qHTS assay for identification of artifact compounds. (AID 1845222); also: potency is read from the fitted curve at half-maximal effect;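 as to activity, negative = inhibition: series mostly up to about 54 µM; 0% = DMSO and -100% = no enzyme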
Summary of the method: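 Compounds are pinned into diluted (1:55) conditioned medium of NLuc-expressing S16 cells and held 15 min at room temperature protected from light. Nano-Glo substrate follows, and luminescence is read 5 min later.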

C=C1[C@@H]2CC[C@@]3(C)[C@H](c4ccoc4)OC(=O)C[C@]13O[C@H]1CC(=O)C(C)(C)[C@H](CC(=O)OC)[C@]12C
inactive: Potency [1] | Potency [2] | Potency [3] | Potency [4] | Potency [5]

CC(C)=CCC[C@](C)(O[C@@H]1O[C@H](CO[C@@H]2OC[C@@H](O)[C@H](O)[C@H]2O)[C@@H](O)[C@H](O)[C@H]1O)[C@H]1CC[C@]2(C)[C@@H]1[C@H](O)C[C@@H]1[C@@]3(C)CC[C@H](O[C@@H]4O[C@H](CO)[C@@H](O)[C@H](O)[C@H]4O[C@@H]4O[C@H](CO)[C@@H](O)[C@H](O)[C@H]4O)C(C)(C)[C@@H]3CC[C@]12C
inactive: Potency [1] | Potency [2] | Potency [3] | Potency [4] | Potency [5]

COC1(CC(C)C)NC(=O)C(O)(Cc2ccccc2)NC1=O (stereo not given)
inactive: Potency [1] | Potency [2] | Potency [3] | Potency [4] | Potency [5]

C=C1CC/C=C(/CO)C(=O)C[C@@H]2[C@@H]1CC2(C)C
inactive: Potency [1] | Potency [2] | Potency [3] | Potency [4] | Potency [5]

O=c1ccn(C2OC(CO)C(O)C2O)c(=O)[nH]1 (stereo not given)
inactive: Potency [1] | Potency [2] | Potency [3] | Potency [4] | Potency [5]

Cc1[nH]cnc1C1CCN(c2nc3cccc4c3n2CCC4=O)CC1
inactive: Potency [1] | Potency [2] | Potency [3] | Potency [4] | Potency [5]

CC1(C)CC[C@]2(C(=O)O)CC[C@]3(C)C(=CCC4[C@@]5(C)C[C@H](O)[C@H](O[C@@H]6OC[C@H](O)[C@H](O)[C@H]6O)[C@@](C)(CO)C5CC[C@]43C)[C@@H]2C1 (stereo not given in full)
inactive: Potency [1] | Potency [2] | Potency [3] | Potency [4] | Potency [5]

C=C1CCC2C(C)(C)CC(=O)CC2(C)C1CCC(C)CCOC(C)=O (stereo not given)
inactive: Potency [1] | Potency [2] | Potency [3] | Potency [4] | Potency [5]

CCC(CCO[C@@H]1O[C@H](CO[C@H]2OC[C@](O)(CO)[C@H]2O)[C@@H](O)[C@H](O)[C@H]1O)C(C)(C)O (stereo not given in full)
inactive: Potency [1] | Potency [2] | Potency [3] | Potency [4] | Potency [5]

CC1=CC(=O)C2C(C)(C)CCCC2(C)C12CCC1(COC(=O)C1)O2 (stereo not given)
inactive: Potency [1] | Potency [2] | Potency [3] | Potency [5]
active: Potency [4] 7.36 µM

OC[C@H]1O[C@@H](n2cnc3c(NCc4ccc(O)cc4)ncnc32)[C@H](O)[C@@H]1O
inactive: Potency [1] | Potency [2] | Potency [3] | Potency [4] | Potency [5]

C[C@@H]1O[C@@H](O[C@H]2[C@H](O[C@H]3[C@H](O[C@H]4CC[C@@]5(CO)C(CC[C@]6(C)C5CC=C5C7CC(C)(C)C[C@@H](O)[C@]7(C)CC[C@]56C)C4(C)C)O[C@H](C(=O)O)[C@@H](O)[C@@H]3O)OC[C@@H](O)[C@@H]2O)[C@H](O)[C@H](O)[C@H]1O (stereo not given in full)
inactive: Potency [1] | Potency [2] | outcome [3] inactive [at 11.6 µM] | activity change, negative = thiol reactive [4] 150% [at 11.5 µM] | activity, negative = inhibition [5] -0.0839% [at 11.6 µM]

CC(=O)N1c2ccccc2C2(O)CC3C(=O)NC(CC(C)C)C(=O)N3C12 (stereo not given)
inactive: Potency [1] | Potency [2] | Potency [3] | Potency [4] | Potency [5]

COC(=O)C1=CO[C@@H](O[C@@H]2O[C@H](CO)[C@@H](O)[C@H](O)[C@H]2O)[C@@H]2[C@@](C)(O)[C@@H](O)C[C@]12O
inactive: Potency [1] | Potency [2] | Potency [3] | Potency [4] | Potency [5]

CC1=C2CC3OC3(C)CCC3OC3(C)CC2OC1=O (stereo not given)
inactive: Potency [1] | Potency [2] | Potency [3] | Potency [4] | Potency [5]

NCCCC[C@H](NC(=O)[C@@H]1Cc2ccccc2CN1C(=O)CCC(=O)c1ccccc1)C(=O)NCC(c1ccccc1)c1ccccc1
inactive: Potency [1] | Potency [2] | Potency [3] | Potency [4] | Potency [5]

CC1CCC2(NC1)OC1C(=O)C3C4CCC5CC(O[C@@H]6O[C@H](CO)[C@@H](O)[C@H](O)[C@H]6O[C@@H]6O[C@@H](C)[C@H](O)[C@@H](O)[C@H]6O)CCC5(C)C4CCC3(C)C1C2C (stereo not given in full)
inactive: Potency [1] | Potency [2] | Potency [3] | Potency [4] | Potency [5]

COC(=O)C1=CO[C@@H](O[C@@H]2O[C@H](CO)[C@@H](O)[C@H](O)[C@H]2O)[C@@H]2[C@@H](C)[C@@H](O)C[C@H]12
inactive: Potency [1] | Potency [2] | Potency [3] | Potency [4] | Potency [5]

O=C(NCc1ccc(OC(F)(F)F)cc1)C1c2ccccc2C(=O)N1C1CCOCC1 (stereo not given)
inactive: Potency [1] | Potency [2] | Potency [3] | Potency [4] | Potency [5]

C=C(C)[C@@H]1CC[C@](C)(O)[C@@H](OC(=O)c2ccccc2)C1
inactive: Potency [1] | Potency [2] | Potency [3] | Potency [4] | Potency [5]

C[C@@H]1O[C@@H](O[C@H]2[C@H](O[C@H]3CO[C@@H](O[C@H]4CC[C@@]5(C)C(CC[C@]6(C)C5CC[C@]57OC[C@@]8(CC[C@](C)(CO)CC85)[C@H](O)C[C@]76C)C4(C)C)[C@H](O[C@@H]4O[C@H](CO)[C@@H](O)[C@H](O)[C@H]4O)[C@H]3O)O[C@H](CO)[C@@H](O)[C@@H]2O)[C@H](O)[C@H](O)[C@H]1O (stereo not given in full)
inactive: Potency [1] | Potency [2] | activity change, negative = inhibition [3] 0.85% [at 11.6 µM] | activity change, negative = thiol reactive [4] 26.5% [at 11.5 µM] | activity, negative = inhibition [5] -0.449% [at 11.6 µM]

CC1=C(C)C(=O)OC(C(C)(O)C2CCC3C4CC=C5CC(OC6OC(COC7OC(CO)C(O)C(O)C7O)C(O)C(O)C6O)CC(O)C5(C)C4CCC32C)C1 (stereo not given)
inactive: Potency [1] | Potency [2] | Potency [3] | Potency [4] | Potency [5]

O=C(O)[C@H]1CCCC[C@H]1C(=O)N1CCc2ccccc2[C@H]1CN1C(=O)c2ccccc2C1=O
inactive: Potency [1] | Potency [2] | Potency [3] | Potency [4] | Potency [5]

O=C(O[C@H]1[C@@H]2C=CO[C@@H](O[C@@H]3O[C@H](CO)[C@@H](O)[C@H](O)[C@H]3O)[C@@H]2[C@@]2(CO)O[C@@H]12)c1ccc(O)c(O)c1
inactive: Potency [1] | Potency [2] | Potency [3] | Potency [5]
active: Potency [4] 3.27 µM

Cc1ncc([N+](=O)[O-])n1CC(O)CN1CCOCC1 (stereo not given)
inactive: Potency [1] | Potency [2] | Potency [3] | Potency [4] | Potency [5]

CNC(=O)c1ccc(Nc2ncc(C(F)(F)F)c(NCc3nccnc3N(C)S(C)(=O)=O)n2)cc1
inactive: Potency [1] | Potency [2] | Potency [3] | Potency [4] | Potency [5]

CC(C)Nc1cc(-c2c[nH]c(C(=O)N[C@H](CO)c3cccc(Cl)c3)c2)c(Cl)cn1
inactive: Potency [1] | Potency [2] | Potency [3] | Potency [4] | Potency [5]

COC1=CC(=O)O[C@@H](CCc2ccccc2)[C@@H]1O
inactive: Potency [1] | Potency [2] | Potency [3] | Potency [4] | Potency [5]

N[C@@H](CC(=O)N1CCn2c(nnc2C(F)(F)F)C1)Cc1[nH]nc2c(F)c(F)ccc12
inactive: Potency [1] | Potency [2] | Potency [3] | Potency [4] | Potency [5]

CCCn1cnc2c(NCc3ccccc3)nc(N[C@H](CC)CO)nc21
inactive: Potency [1] | Potency [2] | Potency [3] | Potency [4] | Potency [5]

COc1cc(/C=C/C(=O)OC[C@H]2O[C@H](O[C@]3(CO)O[C@H](CO)[C@@H](O)[C@@H]3O)[C@H](O)[C@@H](O)[C@@H]2O)cc(OC)c1O
inactive: Potency [1] | Potency [2] | Potency [3] | Potency [4] | Potency [5]

Cn1ccnc1CCOC(c1cc2nccc(C(=O)O)c2[nH]1)c1ccccc1Cl (stereo not given)
inactive: Potency [1] | Potency [2] | Potency [3] | Potency [4] | Potency [5]

C[C@@H]1C[C@H](O)/C=C/[C@H](O)[C@@H](O)CC(=O)O1
inactive: Potency [1] | Potency [2] | Potency [3] | Potency [4] | Potency [5]

C=CC1(C)C=C2C(O)CC3C(C)(C(=O)O)CCCC3(C)C2CC1 (stereo not given)
inactive: Potency [1] | Potency [2] | Potency [3] | Potency [4] | Potency [5]

COC(=O)C1=CO[C@@H](O[C@@H]2O[C@H](CO[C@@H]3O[C@H](COC(=O)/C=C/c4ccc(O)cc4)[C@@H](O)[C@H](O)[C@H]3O)[C@@H](O)[C@H](O)[C@H]2O)[C@@H]2C(CO)=CC[C@H]12
inactive: Potency [1] | Potency [2] | Potency [3] | Potency [4] | Potency [5]

CC(CCC1C(C(=O)O)=CC(=O)CC1(C)C)O[C@@H]1O[C@H](CO)[C@@H](O)[C@H](O)[C@H]1O (stereo not given in full)
active: Potency [4] 5.85 µM
inactive: Potency [1] | Potency [2] | Potency [3] | Potency [5]

Cc1c(-c2ccnn2C)cc(C(=O)NCc2ccc(S(C)(=O)=O)cn2)c(=O)n1-c1cccc(C(F)(F)F)c1
inactive: Potency [1] | Potency [3] | Potency [4] | Potency [5]
inactive and 12.8 µM (active): Potency [2]

CC12CCC3c4ccc(O)cc4CCC3C1CCC2OC1OC(C(=O)O)C(O)C(O)C1O (stereo not given)
inactive: Potency [1] | Potency [2] | Potency [3] | Potency [4] | Potency [5]

C=C1C(=O)O[C@H]2[C@H]1[C@@H](OC(=O)C(C)CO)C[C@@]1(C)[C@H](O)CCC(=O)[C@H]21 (stereo not given in full)
inactive: Potency [1] | Potency [2] | Potency [3] | Potency [4] | Potency [5]

CCOc1nc2cccc(C(=O)O)c2n1Cc1ccc(-c2ccccc2-c2noc(=O)[nH]2)cc1
active: Potency [5] 21.3 µM
inactive: Potency [1] | Potency [2] | Potency [3] | Potency [4]

CC1(C)C(=O)N2c3ccccc3[C@]3(CC(n4cnc5ccccc5c4=O)C(=O)O3)[C@H]2N1O (stereo not given in full)
inactive: Potency [1] | Potency [2] | Potency [3] | Potency [4] | Potency [5]

OC1COC(OCC2OC(OCCc3ccccc3)C(O)C(O)C2O)C(O)C1O (stereo not given)
active: Potency [4] 4.12 µM
inactive: Potency [1] | Potency [2] | Potency [3] | Potency [5]

O=C(c1ccc(NS(=O)(=O)c2cccc3cccnc23)cc1)N1CCN(CC2CC2)CC1
inactive: Potency [1] | Potency [2] | Potency [3] | Potency [4] | Potency [5]

Cc1coc2c1CC1OC1(C)CCC1OC1(C)C2 (stereo not given)
inactive: Potency [1] | Potency [2] | Potency [3] | Potency [4] | Potency [5]

CC(=O)OC1C=C(C(=O)O)C2(CO)CCC(C)C(C)(CCc3ccoc3)C2C1 (stereo not given)
inactive: Potency [1] | Potency [2] | Potency [3] | Potency [4] | Potency [5]

c1ccc(C(OC2CCN(CCCc3nn[nH]n3)CC2)c2ccccc2)cc1
inactive: Potency [1] | Potency [2] | Potency [3] | Potency [4] | Potency [5]
